Measured values reported in PubChem BioAssay (NCI).
Values joined by “and” are separate entries in the source; they are usually repeats but may differ in a detail not shown here. Identical values can stand only once. The panel holds about 83,000 compounds, 20% with a hit somewhere; the sample as a whole holds those more often.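 Testing used 96-well plates and a 48-hour single-concentration exposure. Example: -40 means 40% of the starting cells died.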 Active and inactive are the calls of the source. The calls were made as follows: active = growth percent below 10; inactive = the rest. Where a SMILES comes first, the peptide text is derived from it.

Experiments:
Assay in all cases: NCI-60 one-dose screen, 48 h (100 = growth as untreated, 0 = no growth, -100 = all killed)
Details in all cases: 10 µM unless noted
K-562 leukemia = test system: K-562 leukemia
MDA-MB-231 breast = test system: MDA-MB-231 breast
RXF 393 renal = test system: RXF 393 renal
SF-539 CNS = test system: SF-539 CNS
UACC-257 melanoma = test system: UACC-257 melanoma
M14 melanoma = test system: M14 melanoma
DU-145 prostate = test system: DU-145 prostate
MALME-3M melanoma = test system: MALME-3M melanoma
SF-268 CNS = test system: SF-268 CNS
SF-295 CNS = test system: SF-295 CNS

Measured: growth

Oc1ccc(Cc2ccccc2Cl)c(O)c1
inactive: K-562 leukemia 91.5% | MDA-MB-231 breast 71.7% | RXF 393 renal 83.9% | SF-539 CNS 93.9% | UACC-257 melanoma 93.2% | M14 melanoma 99.1%

Brc1ccc(SSc2ccc(Br)cc2)cc1
inactive: DU-145 prostate 93.6% | K-562 leukemia 89.9% | MALME-3M melanoma 74.8% | RXF 393 renal 74.6% | SF-268 CNS 58.9% | SF-295 CNS 52.2% | SF-539 CNS 56.1% | UACC-257 melanoma 97.7% | M14 melanoma 68.7%

O=C1OC(C(O)C(O)CO)C(O)=C1O (stereo unspecified)
inactive: DU-145 prostate 115% | K-562 leukemia 99% and 90.4% | MALME-3M melanoma 94.2% | MDA-MB-231 breast 116% and 101% | RXF 393 renal 116% | SF-268 CNS 109% and 105% | SF-295 CNS 136% and 101% | SF-539 CNS 96.8% | UACC-257 melanoma 98.7% and 88.2% | M14 melanoma 96.9% and 100%

NC(Cc1ccccc1)C(=O)NC(Cc1ccccc1)C(=O)O (stereo not drawn) (H-Phe-Phe-OH; configuration not given here)
inactive: DU-145 prostate 111% and 106% | K-562 leukemia 97.9% and 114% | MALME-3M melanoma 99.4% | MDA-MB-231 breast 115% and 108% | RXF 393 renal 105% | SF-268 CNS 101% and 106% | SF-295 CNS 107% and 99.4% | SF-539 CNS 101% and 92.6% | UACC-257 melanoma 88.2% and 92.8% | M14 melanoma 103% and 97.1%

C#CCOC(=O)Nc1ccccc1
inactive: DU-145 prostate 106% | K-562 leukemia 96.9% | MALME-3M melanoma 115% | MDA-MB-231 breast 116% | RXF 393 renal 124% | SF-268 CNS 105% | SF-295 CNS 107% | SF-539 CNS 97.5% | UACC-257 melanoma 93.7% | M14 melanoma 103%

Nc1nc(N)c2[nH]cnc2n1
inactive: DU-145 prostate 73.1% | K-562 leukemia 76.5% | MALME-3M melanoma 125% | MDA-MB-231 breast 99.3% | SF-268 CNS 83.8% | SF-295 CNS 84.7% | SF-539 CNS 92.8% | UACC-257 melanoma 56.1% | M14 melanoma 88.2%

Cc1cc(-c2ccc(N=Nc3ccc4c(S(=O)(=O)O)cc(S(=O)(=O)O)c(N)c4c3O)c(C)c2)ccc1N=Nc1ccc2c(S(=O)(=O)O)cc(S(=O)(=O)O)c(N)c2c1O
inactive: DU-145 prostate 105% | K-562 leukemia 90.8% | MALME-3M melanoma 107% | MDA-MB-231 breast 110% | RXF 393 renal 101% | SF-268 CNS 102% | SF-295 CNS 93.7% | SF-539 CNS 90.8% | UACC-257 melanoma 105% | M14 melanoma 118%

C/C(=C\c1ccccc1)c1ccccn1
inactive: DU-145 prostate 112% | K-562 leukemia 105% | MALME-3M melanoma 102% | MDA-MB-231 breast 91% | SF-268 CNS 99.3% | SF-295 CNS 113% | SF-539 CNS 98.1% | UACC-257 melanoma 105% | M14 melanoma 108%

Fc1ccc([I+]c2ccc(F)cc2)cc1
inactive: DU-145 prostate 92.1% | K-562 leukemia 43.2% | MALME-3M melanoma 61.1% | RXF 393 renal 101% | SF-268 CNS 58.9% | SF-295 CNS 95.4% | SF-539 CNS 62.1% | UACC-257 melanoma 85.5% | M14 melanoma 79%

CCCCCCCCCCNC(=O)CI
active: K-562 leukemia 0.309% | MDA-MB-231 breast 9.39% | RXF 393 renal -86.5% | M14 melanoma -24.8%
inactive: DU-145 prostate 99.1% | SF-268 CNS 37.1% | SF-539 CNS 39.1% | UACC-257 melanoma 66.3%

OCCN1CCCCCCC1
inactive: DU-145 prostate 113% | K-562 leukemia 105% | MALME-3M melanoma 96% | MDA-MB-231 breast 99.5% | RXF 393 renal 100% | SF-268 CNS 107% | SF-295 CNS 95.9% | SF-539 CNS 98.7% | M14 melanoma 92.3%

Cl
inactive: DU-145 prostate 119% | MALME-3M melanoma 116% | MDA-MB-231 breast 115% | RXF 393 renal 117% | SF-268 CNS 116% | SF-295 CNS 99.2% | SF-539 CNS 111% | UACC-257 melanoma 105% | M14 melanoma 107%

CN1CNC(=O)NC1
inactive: DU-145 prostate 118% and 106% | K-562 leukemia 112% and 86% | MALME-3M melanoma 120% and 96% | MDA-MB-231 breast 119% and 102% | RXF 393 renal 102% and 106% | SF-268 CNS 111% and 103% | SF-295 CNS 96.5% and 104% | SF-539 CNS 111% and 98.4% | UACC-257 melanoma 111% and 86.9% | M14 melanoma 97.2% and 106%

OC1COC(OCc2ccccc2)C(O)C1O (stereo unspecified)
inactive: DU-145 prostate 105% | K-562 leukemia 97.9% | MALME-3M melanoma 78.7% | MDA-MB-231 breast 109% | RXF 393 renal 103% | SF-268 CNS 106% | SF-295 CNS 101% | SF-539 CNS 105% | M14 melanoma 96.8%

COc1ccc(Nc2ccc3ccccc3c2)cc1
inactive: DU-145 prostate 83.2% | K-562 leukemia 31.6% | MDA-MB-231 breast 77.9% | RXF 393 renal 58.6% | SF-268 CNS 81.2% | SF-295 CNS 79.6% | SF-539 CNS 93.1% | M14 melanoma 72.9%

ClCCOCCOc1ccc(C2CCCCC2)cc1
inactive: DU-145 prostate 102% | K-562 leukemia 118% | MDA-MB-231 breast 103% | RXF 393 renal 101% | SF-268 CNS 109% | SF-295 CNS 97.1% | SF-539 CNS 102% | UACC-257 melanoma 91.2% | M14 melanoma 108%

NC(=O)NCCCC(N)C(=O)O (stereo unspecified)
inactive: DU-145 prostate 101% | K-562 leukemia 97.9% | MALME-3M melanoma 93.1% | MDA-MB-231 breast 104% | RXF 393 renal 106% | SF-268 CNS 104% | SF-295 CNS 117% | SF-539 CNS 103% | UACC-257 melanoma 102% | M14 melanoma 100%

O=C(O)CCCl
inactive: DU-145 prostate 114% | K-562 leukemia 111% | MALME-3M melanoma 115% | MDA-MB-231 breast 125% | RXF 393 renal 103% | SF-268 CNS 108% | SF-539 CNS 99.8% | UACC-257 melanoma 111% | M14 melanoma 129%

OCC1OC(O)C(O)C(O)C1O (stereo unspecified)
inactive: DU-145 prostate 120% | K-562 leukemia 110% | MALME-3M melanoma 180% | MDA-MB-231 breast 116% | RXF 393 renal 124% | SF-268 CNS 102% | SF-295 CNS 102% | SF-539 CNS 102% | UACC-257 melanoma 114% | M14 melanoma 101%

Cc1ccc(S(=O)(=O)c2ccccc2)cc1
active: SF-295 CNS 2.7% | UACC-257 melanoma 8.5%
inactive: DU-145 prostate 26.3% | K-562 leukemia 23.2% | MALME-3M melanoma 66.6% | MDA-MB-231 breast 50% | RXF 393 renal 39.3% | SF-268 CNS 47.9% | SF-539 CNS 28.7% | M14 melanoma 15.4%

CC1CCC2(OC1)OC1CC3C4CC=C5CC(O)CCC5(C)C4CCC3(C)C1C2C (stereo unspecified)
inactive: DU-145 prostate 107% | K-562 leukemia 97.3% | MALME-3M melanoma 120% | MDA-MB-231 breast 100% | SF-268 CNS 89.6% | SF-295 CNS 119% | SF-539 CNS 91.2% | M14 melanoma 102%
active: UACC-257 melanoma -3.06%

O=C(/C=C/c1ccccc1)c1ccccc1
inactive: DU-145 prostate 97.7% | MALME-3M melanoma 128% | MDA-MB-231 breast 110% | RXF 393 renal 114% | SF-268 CNS 97.2% | SF-295 CNS 99.1% | SF-539 CNS 88.2% | UACC-257 melanoma 106% | M14 melanoma 98.1%

CC(=O)OC(C)C(=O)NCC(C)O (stereo unspecified)
inactive: DU-145 prostate 104% | K-562 leukemia 97.9% | MALME-3M melanoma 108% | MDA-MB-231 breast 124% | RXF 393 renal 113% | SF-268 CNS 100% | SF-539 CNS 102% | UACC-257 melanoma 108% | M14 melanoma 97.8%

O=CN1CCCCC1
inactive: DU-145 prostate 114% | K-562 leukemia 104% | MALME-3M melanoma 103% | MDA-MB-231 breast 104% | SF-268 CNS 105% | SF-295 CNS 97.8% | SF-539 CNS 99.8% | UACC-257 melanoma 104% | M14 melanoma 121%

NN1CCOC(c2ccccc2)C1 (stereo unspecified)
inactive: DU-145 prostate 102% | K-562 leukemia 10.3% | MDA-MB-231 breast 99.1% | RXF 393 renal 101% | SF-268 CNS 99.6% | SF-295 CNS 118% | SF-539 CNS 100% | UACC-257 melanoma 103% | M14 melanoma 90.9%

N#CC(C#N)N=Nc1cc(Cl)ccc1Cl
inactive: DU-145 prostate 111% | K-562 leukemia 95.3% | MDA-MB-231 breast 91.7% | RXF 393 renal 115% | SF-268 CNS 95% | SF-539 CNS 99.8% | UACC-257 melanoma 92% | M14 melanoma 98.5%

Cn1cnc([N+](=O)[O-])c1Sc1ncn[nH]1
inactive: DU-145 prostate 108% | K-562 leukemia 137% | MALME-3M melanoma 91.6% | MDA-MB-231 breast 106% | RXF 393 renal 26.1% | SF-268 CNS 106% | SF-295 CNS 116% | SF-539 CNS 103% | M14 melanoma 95.9%
active: UACC-257 melanoma 4.36%
